Among the data in PubChem BioAssay are composite z-score values, retold here.

Chain of Follistatin (Homo sapiens) (P19883 whole entry, looked up): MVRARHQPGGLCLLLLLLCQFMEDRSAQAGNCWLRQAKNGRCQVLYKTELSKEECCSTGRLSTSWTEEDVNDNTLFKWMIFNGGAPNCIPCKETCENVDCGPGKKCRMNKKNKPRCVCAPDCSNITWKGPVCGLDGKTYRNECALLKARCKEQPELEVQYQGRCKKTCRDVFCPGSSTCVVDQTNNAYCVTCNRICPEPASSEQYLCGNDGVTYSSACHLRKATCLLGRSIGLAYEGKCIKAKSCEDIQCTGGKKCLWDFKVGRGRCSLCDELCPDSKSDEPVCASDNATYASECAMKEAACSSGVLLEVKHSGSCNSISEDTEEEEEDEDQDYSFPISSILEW

One assay concerns Fibrinogen (Alexa647-labelled). The assay can be described thus: Alexa647-fibrinogen binding to printed small molecules – biochemical, small-molecule microarray, 635/667 nm fluorescence, artefact control for SMM control-protein annotation, profiling panel (AID 1131).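 Further: z-score merges 667 nm fluorescence with per-spot signal-to-noise over triplicate slides.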 The settings on record: fibrinogen-A647 binding fluorescence, higher = more signal.
With `COC(=O)[C@@]1(Cc2ccc(OC)cc2)[C@H]2c3cc(C(=O)N4CCCC4)n(Cc4ccccc4)c3C[C@H]2CN1C(=O)c1ccccc1`, the composite z-score turned out to be 1.

The compound `C=C(CCCC)C(=O)CC[C@@H](OC(=O)c1cccnc1)c1ccc(CO)o1` had a composite z-score of 0.947.

`COc1ccc(C(=O)O[C@H]2CC[C@]3(C)C4=C(CCC3C2(C)C)[C@]2(C)CC[C@H]([C@H](C)CCCC(C)C)[C@@]2(C)CC4)cc1` (stereo partly specified) returned a composite z-score of 0.206. Still for that read-out and setting: to `[N-]=[N+]=NCc1ccccc1[C@@H]1OC(c2ccc(OCCCO)cc2)=N[C@]1(Cc1ccccc1N=[N+]=[N-])C(=O)N1CCOCC1` belongs 0.857; to `COc1ccc([Si](C)(C)[C@@H]2[C@@H](CC(=O)N3Cc4ccccc4C[C@H]3CO)O[C@]3(C(=O)N(C)c4c(Br)cc(C)cc43)[C@H]2C)cc1`, 0.76; to `C=CC[C@@]1(C(=O)NCc2ccccc2)N=C(c2ccc(OCCCO)cc2)O[C@@H]1c1ccccc1N=[N+]=[N-]`, 0.993. As for `CC(CO)N1C(=O)[C@@H]2C3C(=O)OCCC/C=C\[C@H]3OC23C=CCN(c2ccc4ccccc4c2)C(=O)[C@@H]13` (stereo partly specified), the composite z-score was found to be 0.167. On the same count and under the same terms, to `C=CCOC(=O)[C@@H]1[C@H]2C(=O)O[C@H](c3ccccc3)[C@H](c3ccccc3)N2[C@H](c2ccc(OCCOC(=O)[C@@H]3C[C@@H]4C(=O)N[C@@H](CCCC[N+](C)(C)C)C(=O)N4[C@@H]3c3cccc(OCCO)c3)cc2)[C@@]12C(=O)Nc1ccc(I)cc12` belongs 0.531; to `CCOC(=O)C[C@H]1[C@H](OC(=O)Cc2ccc3c(c2)OCO3)[C@@H](NC(=O)c2ccc3ccccc3c2)c2cc(OCCCO)ccc2N1C(=O)c1ccccc1`, 0.823; to `[N-]=[N+]=Nc1ccccc1C[C@]1(C(N)=O)N=C(c2ccc(OCCCO)cc2)O[C@H]1c1ccccc1`, 1.01. On the same count and under the same terms, to `COC(=O)C=C(CC(O)c1cccc(Cl)c1)OC` (stereo unspecified) belongs 0.6.

For the compound `Cc1ccc(C(C)CC(O)C2C=CC3C(=O)N(c4ccccc4)C(=O)C3N2Nc2ccc([N+](=O)[O-])cc2)o1` (stereo unspecified), the composite z-score is 0.904. Consider `[N-]=[N+]=Nc1ccccc1C[C@]1(C(=O)NCC(O)CO)N=C(c2ccc(OCCCO)cc2)O[C@H]1c1ccccc1N=[N+]=[N-]` (stereo partly specified), for which the composite z-score was 0.578.

Another assay has as its target Follistatin (Homo sapiens) (UniProt P19883). The assay can be described thus: FST protein binding to printed compounds – biochemical, small-molecule microarray, 635/667 nm fluorescence, primary screen (AID 1132). The settings on record: 635 nm fluorescence, higher = more signal.
`COCCCNC(=O)[C@@]1(Cc2ccccc2N=[N+]=[N-])N=C(c2ccc(OCCCO)cc2)O[C@H]1c1ccccc1N=[N+]=[N-]` registered a composite z-score of 1.25. Same read-out and setting: to `Cc1ccc(S[C@]2(C(=O)NC(C)C)CC(=O)N(Cc3ccccc3Cl)[C@@H]2c2ccc(CO)cc2I)cc1` belongs 0.237; to `CC(C)c1ccc(NN2C(C(O)c3cc(C(F)(F)F)cc(C(F)(F)F)c3)C=CC3C(=O)N(c4ccccc4)C(=O)C32)cc1` (stereo unspecified), -0.105.

Compound `CCOC(=O)[C@H]1C/C=C/C[C@H](C(=O)OCC)C(=O)O[C@H]2[C@@H](OC)O[C@H](CO)[C@@H](OC(=O)Nc3cccc(F)c3)[C@@H]2OC1=O` had a composite z-score of 0.247. Still for that read-out and setting: to `C=CCC(OC(C)=O)[C@@H]1[C@@H](N(Cc2ccc(-c3cccc(C(F)(F)F)c3)o2)C(=O)c2ccc(-c3ccccc3)cc2)c2cc(OCCCO)ccc2N1C(=O)c1ccc(-c2ccccc2)cc1` (stereo partly specified) belongs 0.47; to `O=C1O[C@H](c2ccccc2)[C@H](c2ccccc2)N2[C@H]1[C@@H](C(=O)NC[C@H](O)c1ccccc1)[C@]1(C(=O)Nc3ccccc31)[C@H]2c1ccc(OCCO)cc1`, 0.992. The same measure, in the same setting: to `C=CCOC(=O)[C@H]1[C@@H]2C(=O)O[C@@H](c3ccccc3)[C@@H](c3ccccc3)N2[C@@H](c2ccc(OCCOC(=O)[C@H]3C[C@H]4C(=O)N5CCC[C@H]5C(=O)N4[C@H]3c3ccc(O)cc3)cc2)[C@]12C(=O)Nc1ccc(I)cc12` belongs 1.47; to `O=C1NC(=O)C2C1C=CC(C(O)Cc1ccccc1)N2Nc1ccc(Cl)cc1Cl` (stereo unspecified), 0.178; to `CN(C)C(=O)[C@]1(Cc2ccccc2N=[N+]=[N-])N=C(c2ccc(OCCCO)cc2)O[C@@H]1c1ccccc1`, 1.31. Same read-out and setting: the figure for `COCCOC(=O)N1C(=O)[C@@]2(c3cc(C#CC4=CCCCC4)ccc31)[C@H](C(=O)Nc1nc3ccccc3s1)[C@H]1C(=O)O[C@H](c3ccccc3)[C@H](c3ccccc3)N1[C@@H]2c1ccc(OCCO)cc1` is 1.18; for `C=CC[C@@]1(C(N)=O)N=C(c2ccc(OCCCO)cc2)O[C@@H]1c1ccccc1CN=[N+]=[N-]` it is 1.08; for `C#CCN(CC1=CCCCC1)[C@H](c1ccccc1Br)[C@@H](O)Cc1ccccc1` it is -0.688. As for `COc1ccc(C(=O)Nc2ccc(CN3C(=O)[C@@]4(O[C@@H](CCO)[C@H]([Si](C)(C)c5ccc(OC)cc5)[C@H]4C)c4ccccc43)cc2)cc1`, the composite z-score came to 1.37.
